Assay results: PubChem BioAssay (NCI)
This is part of a sample that, as a whole, favours compounds with a hit. Of some 83,000 tested, about 20% had one in any assay.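 A percent growth of 40 corresponds to 60% growth inhibition; 0 means no net growth; -100 means all cells died. Active threshold: below 10.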 A number with no mark means an inactive call. The source made the active and inactive calls.

These compounds were tested on SK-MEL-2 melanoma (assay: NCI-60 one-dose screen, 48 h (100 = growth as untreated, 0 = no growth, -100 = all killed)). Details: 10 µM unless noted.

Structure (SMILES)	growth
NC1=CC(=O)C(=O)c2ccccc21	75.1%
NC(CC(=O)O)C(=O)OCc1ccccc1 (stereo unspecified)	94.8%
Cc1ccn2c(-c3csc(Nc4cccc(O)c4)n3)c(C)nc2c1	24.2%
COc1ccc(C(=O)c2sc3nc(-c4ccccc4OC)ccc3c2N)cc1OC	89.5%
Cc1nn(-c2nc3ccccc3[nH]2)c2c1C(c1ccc3c(c1)OCO3)CC(=O)N2 (stereo unspecified)	52.9%
COc1cnc2c(c1)C(=O)c1c-2n(CCCN2CCCC2)c(=O)c2cc([N+](=O)[O-])ccc12	13.8%
Cc1cc(Nc2nc(N3CCOCC3)nc3ccccc23)n[nH]1	51.5%
O=c1c(/C=C/c2ccco2)nnc(SCCN2CCOCC2)n1/N=C/c1ccc([N+](=O)[O-])cc1	106%
Nc1nc2ccc(-c3nc4ccc5[nH]ncc5c4c4c3CCC4)cc2s1	21.5%
COc1ccc(C(=O)c2sc3nc4c(cc3c2N)CCCC4)cc1OC	25.3%
O=C1Nc2c(ccc(Cl)c2Cl)/C1=C/c1cc(Br)c(O)c(Br)c1	73.2%
Cn1c2c(Cl)c(Cl)ccc2c2ccn3c(=O)c4ccccc4nc3c21	107%
C/C(=C(/c1ccc(O)cc1)c1ccc(Cl)cc1)c1ccccc1	-85.1% (active)
Oc1ccc2c(=S)cc(-c3ccc(Br)cc3)oc2c1O	63.8%
COc1cccc(-n2cc(-c3nc(Nc4cc(C)[nH]n4)c4ccccc4n3)nn2)c1	50.9%
O=C([C@@H](COCc1ccccc1)N1C(=O)[C@@H](N2C(=O)OC[C@@H]2c2ccccc2)[C@H]1/C=C/c1ccccc1)N1CCC(CCN2CCCCC2)CC1	71.7%
COc1ccc(-c2cc(/C=C3\C(=O)Nc4ccc(Cl)cc43)[nH]n2)cc1	51.2%
CNC(=S)N/N=C/CSC/C=N/NC(=S)NC	98.7%
CCCCCCCCOC(=O)CC[C@@H](C)[C@H]1CC[C@H]2[C@@H]3[C@H](OC(=O)CCN)C[C@@H]4C[C@H](OC(=O)CCN)CC[C@]4(C)[C@H]3C[C@H](OC(=O)CCN)[C@]12C	126%

Structure (SMILES)	growth
O=C1C=CC(=O)N1c1ccc(Cc2ccc(N3C(=O)C=CC3=O)cc2)cc1	112%
N#CC1=C(N)Oc2c(ccc3ccccc23)C1c1cccs1 (stereo unspecified)	52.5%
Cc1cc(Nc2nc(N3CCNCC3)nc3ccccc23)n[nH]1	53.6%
COc1cc(/C=N/N(C)C)ccc1O	101%
CCN(CC)CC(O)CNc1c2ccc([N+](=O)[O-])cc2nc2cc(OC)c(OC)cc12 (stereo unspecified)	-48.7% (active)
O=C1Nc2ccc(Br)cc2C12CC(c1ccccc1)=NN2 (stereo unspecified)	74.9%
O=C1C=CC(=O)c2c1nc1n2CCCC1	70.6%
Cc1cc(=O)oc2cc(Oc3nc(-c4cccs4)cn4c(-c5cccs5)cnc34)ccc12	69%
COc1ccc(-c2nc(Nc3cc(C)[nH]n3)c3ccccc3n2)cc1	59.7%
O=C1Nc2ccccc2/C1=C/C(=N/c1nnc(-c2ccc(Cl)cc2)s1)c1ccccc1	97.2%
Nc1cc2nc3ccccc3sc-2cc1=O	89.4%
Cc1csc2ccc(Cl)cc12	99.7%
Cc1ccc(NC(=O)c2sc3nc4c(cc3c2N)C(=O)CCC4)cc1C	37%
Cc1ccc2c(c1)n([O-])c1cc(Cl)ccc1[n+]2=O	92.5%
CC(C)[C@@H]1CC[C@]2(C(=O)NCCCCN=C(N)N)CC[C@]3(C)[C@H](CC[C@@H]4[C@@]5(C)CCC(=O)C(C)(C)[C@@H]5CC[C@]43C)[C@@H]12	83.3%
COC1C/C(=N\O)C2OC(c3ccccc3)OCC2O1 (stereo unspecified)	93.3%
COc1cc(-c2c3sc(=O)[nH]c3nc3c2c(=O)[nH]n3C(C)C)cc2c1OCO2	101%
CCOC(=O)C(C#N)C1CCCCC1 (stereo unspecified)	107%
Cc1cc(Nc2nc(-c3cccnc3)nc3ccccc23)n[nH]1	38.8%

The compounds below were run on SN12C renal in the same assay as above. Details: 10 µM unless noted.

Structure (SMILES)	growth
NC1=CC(=O)C(=O)c2ccccc21	84.2%
NC(CC(=O)O)C(=O)OCc1ccccc1 (stereo unspecified)	105%
Cc1ccn2c(-c3csc(Nc4cccc(O)c4)n3)c(C)nc2c1	20.8%
COc1ccc(C(=O)c2sc3nc(-c4ccccc4OC)ccc3c2N)cc1OC	66.1%
Cc1nn(-c2nc3ccccc3[nH]2)c2c1C(c1ccc3c(c1)OCO3)CC(=O)N2 (stereo unspecified)	41.9%
COc1cnc2c(c1)C(=O)c1c-2n(CCCN2CCCC2)c(=O)c2cc([N+](=O)[O-])ccc12	8.36% (active)
Cc1cc(Nc2nc(N3CCOCC3)nc3ccccc23)n[nH]1	60.2%
O=c1c(/C=C/c2ccco2)nnc(SCCN2CCOCC2)n1/N=C/c1ccc([N+](=O)[O-])cc1	102%
Nc1nc2ccc(-c3nc4ccc5[nH]ncc5c4c4c3CCC4)cc2s1	28.4%
COc1ccc(C(=O)c2sc3nc4c(cc3c2N)CCCC4)cc1OC	62.8%
O=C1Nc2c(ccc(Cl)c2Cl)/C1=C/c1cc(Br)c(O)c(Br)c1	80.2%
Cn1c2c(Cl)c(Cl)ccc2c2ccn3c(=O)c4ccccc4nc3c21	104%
C/C(=C(/c1ccc(O)cc1)c1ccc(Cl)cc1)c1ccccc1	-90.5% (active)
Oc1ccc2c(=S)cc(-c3ccc(Br)cc3)oc2c1O	-4.08% (active)
COc1cccc(-n2cc(-c3nc(Nc4cc(C)[nH]n4)c4ccccc4n3)nn2)c1	41%
O=C([C@@H](COCc1ccccc1)N1C(=O)[C@@H](N2C(=O)OC[C@@H]2c2ccccc2)[C@H]1/C=C/c1ccccc1)N1CCC(CCN2CCCCC2)CC1	83.4%
COc1ccc(-c2cc(/C=C3\C(=O)Nc4ccc(Cl)cc43)[nH]n2)cc1	63.1%
CNC(=S)N/N=C/CSC/C=N/NC(=S)NC	104%
CCCCCCCCOC(=O)CC[C@@H](C)[C@H]1CC[C@H]2[C@@H]3[C@H](OC(=O)CCN)C[C@@H]4C[C@H](OC(=O)CCN)CC[C@]4(C)[C@H]3C[C@H](OC(=O)CCN)[C@]12C	77.6%

Structure (SMILES)	growth
O=C1C=CC(=O)N1c1ccc(Cc2ccc(N3C(=O)C=CC3=O)cc2)cc1	96.1%
N#CC1=C(N)Oc2c(ccc3ccccc23)C1c1cccs1 (stereo unspecified)	26.5%
Cc1cc(Nc2nc(N3CCNCC3)nc3ccccc23)n[nH]1	76.1%
COc1cc(/C=N/N(C)C)ccc1O	94.9%
CCN(CC)CC(O)CNc1c2ccc([N+](=O)[O-])cc2nc2cc(OC)c(OC)cc12 (stereo unspecified)	-34.1% (active)
O=C1Nc2ccc(Br)cc2C12CC(c1ccccc1)=NN2 (stereo unspecified)	61.7%
O=C1C=CC(=O)c2c1nc1n2CCCC1	74%
Cc1cc(=O)oc2cc(Oc3nc(-c4cccs4)cn4c(-c5cccs5)cnc34)ccc12	73.8%
COc1ccc(-c2nc(Nc3cc(C)[nH]n3)c3ccccc3n2)cc1	40.1%
O=C1Nc2ccccc2/C1=C/C(=N/c1nnc(-c2ccc(Cl)cc2)s1)c1ccccc1	35.5%
Nc1cc2nc3ccccc3sc-2cc1=O	60.7%
Cc1csc2ccc(Cl)cc12	93.1%
Cc1ccc(NC(=O)c2sc3nc4c(cc3c2N)C(=O)CCC4)cc1C	52.9%
Cc1ccc2c(c1)n([O-])c1cc(Cl)ccc1[n+]2=O	100%
CC(C)[C@@H]1CC[C@]2(C(=O)NCCCCN=C(N)N)CC[C@]3(C)[C@H](CC[C@@H]4[C@@]5(C)CCC(=O)C(C)(C)[C@@H]5CC[C@]43C)[C@@H]12	60.7%
COC1C/C(=N\O)C2OC(c3ccccc3)OCC2O1 (stereo unspecified)	104%
COc1cc(-c2c3sc(=O)[nH]c3nc3c2c(=O)[nH]n3C(C)C)cc2c1OCO2	99.4%
CCOC(=O)C(C#N)C1CCCCC1 (stereo unspecified)	79.6%
Cc1cc(Nc2nc(-c3cccnc3)nc3ccccc23)n[nH]1	58.9%
